Out of some 350,000 compounds screened, about 450 (0.13%) were called active. The rule behind the calls is not given here. The list is a sample of the results. Measured potencies and affinities stand elsewhere. Where a SMILES comes first, the peptide text is derived from it. [ ]: non-standard residue; d: D form.
Assay: inhibitors of VEEV TC-83 cytopathic effect, confirmation, Vero cells (AID 588727)
Details: VEEV TC-83 cytopathic effect inhibition, at 20 µM
[1] = stronger effect = higher value unless noted
[2] = measured here: 10K pilot screen inhibition, stronger effect = higher value

## Nc1ccc(C(=O)OCc2nc3ccccc3[nH]2)cc1
[1]
  inhibition: 2.64% (inactive)

## COC(=O)c1ccc(C(=O)OCc2nc3cc4ccccc4cc3[nH]2)cc1
[1]
  inhibition: 0.06% (inactive)

## COc1ccc(CN(CC(=O)NCc2ccc(F)cc2)C(=O)c2csnn2)cc1
[1]
  inhibition: 1.52% (inactive)

## COc1ccc(NC(=O)c2nc[nH]c2C(=O)NCC(=O)OC(C)(C)C)cc1
[1]
  inhibition: 3.26% (inactive)

## O=C(NNC(=S)NC(=O)c1cccs1)c1ccc(O)cc1
[1]
  inhibition: 3.95% (inactive)

## Cc1cccc(C(=O)NC(=S)NCc2ccccc2)c1
[1]
  inhibition: 2.47% (inactive)

## O=C(NNC(=S)NC(=O)c1ccccc1)c1ccc(O)cc1
[1]
  inhibition: 4.47% (inactive)

## Cc1cccc(C(=O)NNC(=S)NC(=O)c2ccccc2)c1
[1]
  inhibition: 46.7% (inactive)

## Cc1cccc(C(=O)NC(=S)NNC(=O)c2cccs2)c1
[1]
  inhibition: inactive

## Cc1ccc(C(=O)NC(=S)NNC(=O)c2ccccc2)cc1
[1]
  inhibition: 0.96% (inactive)

## O=C(NNC(=S)NC(=O)c1ccco1)c1ccc(F)cc1
[1]
  inhibition: 0.7% (inactive)

## Cc1ccc(C(=O)NNC(=O)c2ccco2)cc1
[1]
  inhibition: 1.42% (inactive)

## COc1ccccc1NC(=O)C1CCN(S(=O)(=O)c2cccc3nonc23)CC1
[1]
  inhibition: 9.33% (inactive)

## CCOC(=O)c1ccc(NC(=O)CSc2nnc(CNc3ccc(OC)cc3)n2C)cc1
[1]
  inhibition: 0.98% (inactive)

## O=C(c1ccc(N2CCOCC2)c([N+](=O)[O-])c1)N1CCCCC1
[1]
  inhibition: 2.47% (inactive)

## CC1CC(C)CN(CCCNC(=O)CN2C(=O)c3cccnc3Oc3ccccc32)C1 (stereo not given)
[1]
  inhibition: inactive

## O=C(CCC(=O)OCC(=O)c1ccc([N+](=O)[O-])cc1)Nc1ccccc1Cl
[1]
  inhibition: inactive

## CCOc1ccc(CN2CCN(Cc3cn(CC)nc3C)CC2CCO)cc1 (stereo not given)
[1]
  inhibition: inactive

## CCOC(=O)c1sc2nc(C)nc(Nc3ccc(OC)cc3)c2c1C
[1]
  inhibition: 3.17% (inactive)

## COc1ccc(C(=O)Nc2ccccc2C(=O)N2CCCCCC2)cc1OC
[1]
  inhibition: 5.61% (inactive)

## CN1CCN(CCC(=O)Nc2ccc(C3CCCC3)cc2)CC1
[1]
  inhibition: 4.6% (inactive)

## O=C(Nc1ccc(N2CCN(C(=O)c3ccco3)CC2)cc1)c1cccnc1Cl
Higher = more active
  inhibition: 0.8% (inactive)
[2]
  inhibition: 1.86%

## COc1ccc(C)cc1NC(=O)C1CCN(C(=O)Cc2ccccc2)CC1
[1]
  inhibition: 0.59% (inactive)

## COc1ccc(C(=O)NNC(=S)NC(=O)c2ccc(OC)cc2)cc1
[1]
  inhibition: 2.82% (inactive)

## COc1ccccc1C(=O)NNC(=S)NC(=O)c1sc2ccccc2c1Cl
[1]
  inhibition: 4.48% (inactive)

## Cc1cccc(C)c1OCC(=O)NNC(=S)NC(=O)C1CC1
[1]
  inhibition: 9.29% (inactive)

## O=C(COc1ccccc1)NNC(=S)NC(=O)c1ccccc1
[1]
  inhibition: 52.2% (inactive)

## Cc1cccc(C(=O)NC(=S)NNC(=O)COc2c(C)cccc2C)c1
[1]
  inhibition: 1.29% (inactive)

## COc1ccc(C(=O)NC(=S)NNC(=O)c2ccc(C)cc2)cc1
[1]
  inhibition: 50.1% (inactive)

## COc1ccc(C(=O)NC(=S)NNC(=O)COc2ccccc2)cc1
[1]
  inhibition: 1.92% (inactive)

## COc1ccccc1C(=O)NC(=S)NNC(=O)c1sc2ccccc2c1Cl
[1]
  inhibition: 0.8% (inactive)

## CCCc1nnc(NC(=O)CNc2ccc(F)cc2)s1
[1]
  inhibition: 1.71% (inactive)

## CN(C)c1ccc(CNC(=O)c2cc(S(=O)(=O)N3CCCC3)cn2C)cc1
Higher = more active
  inhibition: 0.58% (inactive)
[2]
  inhibition: 0.765%

## Cc1ccc(C)c(S(=O)(=O)N/N=C/c2ccc(N3CCOCC3)cc2)c1
[1]
  inhibition: 13% (inactive)

## COc1ccc(-c2nnc(SCc3cccc(C)c3)n2N)cc1
[1]
  inhibition: 1.8% (inactive)

## O=c1n(Cc2ccccc2Cl)nc2n1-c1ccccc1SC2
[1]
  inhibition: 1.6% (inactive)

## CN1CCN(NC(=O)c2cn(-c3ccccc3)nc2-c2cccc(Br)c2)CC1
[1]
  inhibition: 4.96% (inactive)

## O=C(NC(=S)NNC(=O)c1cc2ccccc2cc1O)c1ccco1
[1]
  inhibition: 35.8% (inactive)

## COc1ccc(C(=O)NNC(=S)NC(=O)c2ccco2)cc1
[1]
  inhibition: 3.21% (inactive)

## O=C(CCc1ccccc1)NNC(=S)NC(=O)c1ccccc1
[1]
  inhibition: 8.58% (inactive)

## COc1ccc(C(=O)NC(=S)NCCc2ccccc2)cc1
[1]
  inhibition: inactive

## CC1CCN(c2ccc(C(=O)OCC(=O)NCCN3C(=O)CSC3=O)cc2[N+](=O)[O-])CC1
[1]
  inhibition: 2.94% (inactive)

## Nc1nc(=O)n(C2CCCO2)cc1Br (stereo not given)
[1]
  inhibition: inactive

## CCCCn1nnnc1SCC(=O)NCc1ccco1
[1]
  inhibition: 0.76% (inactive)

## CCOc1ccc(CCNC(=O)CCc2nnc3ccc(N4CCOCC4)nn23)cc1OCC
[1]
  inhibition: 0.04% (inactive)

## CCN(CC(=O)Nc1ccc(NC(C)=O)cc1)C(=O)C12CC3CC(CC(Cl)(C3)C1)C2
[1]
  inhibition: inactive

## Cn1cc(C(=O)Nc2ccc(Cl)c(Cl)c2)cn1
[1]
  inhibition: 0.63% (inactive)

## O=C(NC(Cc1c[nH]c2ccccc12)C(=O)N/N=C/c1ccc(Cl)cc1)c1cccs1 (stereo not given)
[1]
  inhibition: 6% (inactive)

## O=C(NC(Cc1c[nH]c2ccccc12)C(=O)Nc1ccc(OC(F)(F)F)cc1)c1cccs1 (stereo not given)
[1]
  inhibition: 11.9% (inactive)

## O=C(Nc1ccc(F)c([N+](=O)[O-])c1)c1cccs1
[1]
  inhibition: 0.78% (inactive)

## O=C(NC(Cc1c[nH]c2ccccc12)C(=O)O)c1cccs1 (stereo not given)
[1]
  inhibition: 0.43% (inactive)

## Cc1cc(C)nc(N2C(=O)CC(C(=O)O)NC2=NCCc2c[nH]c3ccccc23)n1 (stereo not given)
[1]
  inhibition: inactive

## COc1ccc(/C=N/NC(=O)c2c(-c3ccccc3)noc2C)cc1
[1]
  inhibition: 1.23% (inactive)

## CN(C)CCCN(C(=O)c1ccc(S(=O)(=O)N2CCc3ccccc32)cc1)c1nc2c(Cl)cccc2s1
[1]
  inhibition: 12.6% (inactive)

## COc1cc2nc(N(CCCN(C)C)C(=O)c3ccc(S(=O)(=O)N4CCc5ccccc54)cc3)sc2cc1OC
[1]
  inhibition: 5.52% (inactive)

## O=C(NC1CONC1=O)OCC(Cl)(Cl)Cl (stereo not given)
[1]
  inhibition: inactive

## CCc1nnc(NC(=O)C2CC(=O)N(Cc3ccco3)C2)s1 (stereo not given)
[1]
  inhibition: 2.16% (inactive)

## Cc1cc(C)c[n+](CC(=O)c2ccc(C)c([N+](=O)[O-])c2)c1
[1]
  inhibition: 0.1% (inactive)

## Cc1cccc[n+]1CC(=O)c1ccc([N+](=O)[O-])cc1
[1]
  inhibition: inactive

## S=C(N/N=C/c1ccc2ncccc2c1)Nc1ccccc1
[1]
  inhibition: 9.82% (inactive)

## COc1ccccc1C(=O)Nc1ccc2c(c1)CCCN2C(=O)c1cccs1
[1]
  inhibition: 4.26% (inactive)

## O=C(Nc1ccc2c(c1)CCCN2C(=O)c1cccs1)c1ccccc1
[1]
  inhibition: 6.53% (inactive)

## CCn1nnnc1SCC(=O)N1CCOCC1
[1]
  inhibition: 0.74% (inactive)

## COc1ccc(N2CC(C(=O)N/N=C/c3cc([N+](=O)[O-])ccc3O)CC2=O)cc1 (stereo not given)
[1]
  inhibition: 2.03% (inactive)

## CC[C@H](C)[C@@H]1NC(=O)[C@H]([C@@H](C)CC)NC(=O)[C@@H](CC(C)C)NC(=O)[C@H](Cc2ccccc2)NC(=O)[C@H](Cc2ccccc2)NC(=O)[C@@H]2CCCN2C(=O)[C@@H]2CCCN2C(=O)[C@H](C(C)C)NC(=O)[C@H](CC(C)C)NC1=O (cyclo(FF[dL]IILVPP))
[1]
  inhibition: inactive

## CCC(C)[C@@H]1NC(=O)N(CCCN2CCCC2=O)C1=O (stereo not given in full)
[1]
  inhibition: 2.56% (inactive)

## Cc1ccccc1NC(=O)NCCCN1CCN(C)CC1
[1]
  inhibition: 0.45% (inactive)

## Cc1ccccc1NC(=O)NCCN1CC1
[1]
  inhibition: inactive

## CC(NC(=O)c1cccc(S(=O)(=O)N(C)c2ccccc2)c1)c1cccnc1 (stereo not given)
[1]
  inhibition: 1.03% (inactive)

## C[N+]1(CCCCSc2ccc(O)cc2)CCCCC1
[1]
  inhibition: inactive

## Cc1ccc(NC(=O)CSc2ccc(-c3ccccn3)nn2)cc1
[1]
  inhibition: 0.64% (inactive)

## Cn1nnnc1SCC(=O)Nc1ncc(Cl)cc1Cl
[1]
  inhibition: 2.56% (inactive)

## Cc1nnc(SCC(=O)Nc2ncc(Cl)cc2Cl)n1Cc1ccccc1
[1]
  inhibition: 1.6% (inactive)

## CC(C)(C)NC(=O)CSc1nc2ccccc2n1-c1ccccc1
[1]
  inhibition: 7.16% (inactive)

## CC(C)NC(=O)CSc1nc2ccccc2n1-c1ccccc1
[1]
  inhibition: 3.21% (inactive)

## O=C(CSc1nnc2ccccn12)Nc1ncc(Cl)cc1Cl
[1]
  inhibition: 3.72% (inactive)

## Cc1ccc(-n2c(SCC(=O)Nc3cccc(S(N)(=O)=O)c3)nc3ccccc32)cc1
[1]
  inhibition: 2.21% (inactive)

## CC(C)c1ccc(-c2cc(C(=O)N3N=C(C(F)F)CC3(O)C(F)F)c3ccccc3n2)cc1 (stereo not given)
[1]
  inhibition: inactive

## O=C1CCC(C(=O)N2CCCCO2)CN1CCc1ccccc1 (stereo not given)
[1]
  inhibition: 2.16% (inactive)

## COc1ccc(C2CN=NC2C(=O)c2ccccc2)cc1 (stereo not given)
[1]
  inhibition: 0.98% (inactive)

## Cc1ccc(/C=N/n2c(-c3cccnc3)n[nH]c2=S)o1
[1]
  inhibition: 0.4% (inactive)

## CC(=O)Nc1ccc(S(=O)(=O)NC2=NCN(c3cccc([N+](=O)[O-])c3)CN2)cc1
[1]
  inhibition: 0.07% (inactive)

## Cc1nn(-c2ccccc2)c2c1C1(C(=O)Nc3ccccc31)N1C(=N2)Sc2ccccc21 (stereo not given)
[1]
  inhibition: 1.86% (inactive)

## CCCCCc1ccc(-c2nnc(N)s2)cc1
[1]
  inhibition: 2.86% (inactive)

## CC1=Nc2cc(C(=O)N3CCCC3)ccc2Sc2ccc(C)cc21
[1]
  inhibition: 1.14% (inactive)

## CC1=Nc2cc(C(=O)O)ccc2Sc2c(C)ccc(C)c21
[1]
  inhibition: 0.43% (inactive)

## CCOc1ccc(CCNC(=O)CCS(=O)(=O)c2ccc(OC)cc2)cc1OCC
[1]
  inhibition: 0.09% (inactive)

## O=C(Cn1ncc2c([nH]c3ccccc32)c1=O)NCCc1ccc(Cl)cc1
[1]
  inhibition: 1.06% (inactive)

## CCN(CC)c1ccc(-n2cc3c(=O)n(C)c(=O)n(C)c3c2)cc1
[1]
  inhibition: 5.43% (inactive)

## Cc1ccc(C)c(NC(=O)c2ccc3ccccc3n2)c1
[1]
  inhibition: 4.34% (inactive)

## CNC(=O)Nc1ccc(C(=O)N/N=C\C23CC[C@@H](O)CC2(O)CC[C@@H]2[C@@H]3CCC3(C)C(C4=CC(=O)OC4)CCC23O)cc1 (stereo not given in full)
[1]
  inhibition: 3.29% (inactive)

## CC(=O)OCC(=O)C1(O)CCC2C3CC(C)C4=CC(=O)CCC4(C)C3C(O)CC21C (stereo not given)
[1]
  inhibition: 2.53% (inactive)

## C[C@@H]1O[C@@H](O[C@@H]2C=C3CCC4C(CC[C@]5(C)[C@@H](c6ccc(=O)oc6)CC[C@]45O)[C@@]3(C)CC2)[C@H](O)[C@H](O)[C@H]1O (stereo not given in full)
[1]
  inhibition: 23.8% (inactive)
